From PubChem BioAssay
A selection: hits, their analogues and other compounds. The true share with any hit is near 4.7%.
SKKanGAS inh: SKKanGAS growth inhibition. 300,000 compounds, 1.3% hits. AID 1662. inhibition, % at 7.5 µM. S. pyogenes SKKanGAS, kanamycin growth, BacTiter-Glo, 6 h;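 active = mean replicate score, as percent of positive control median, at least 50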;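 note: strain carries kanamycin resistance gene driven by streptokinase promoter and grows in 40 µg/ml kanamycin; loss of luminescence reflects streptokinase promoter inhibition or plain growth inhibition; 0% = median of DMSO wells and 100% = positive control at its reference dose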
tim10-1 inh: inhibits growth of tim10-1 mutant yeast; S. cerevisiae tim10-1 ts strain growth, BacTiter-Glo, 24 h; inhibition, % at 20 µM; 330,000 compounds, 2.2% hits;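 active = inhibition of at least 40%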;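 note: mutant grown at 25 °C; 0% = DMSO wells with yeast and 100% = wells holding no yeast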
TIM10 inh: TIM10 yeast growth inhibition; S. cerevisiae TIM10 strain growth, BacTiter-Glo luminescence, 24 h; 330,000 compounds, 1.4% hits; inhibition, % at 10 µM; AID 463195;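 active = inhibition of 40% or more at the single tested concentration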;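 note: wild-type TIM10 isogenic control strain grown at permissive 25 °C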
tim23-1 inh: growth inhibitors of tim23-1 mutant yeast; inhibition, % at 20 µM; 330,000 compounds, 1.3% hits; S. cerevisiae tim23-1 growth, BacTiter-Glo luminescence, 24 h; AID 463212;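 active = growth inhibition of the mutant yeast at or above 50%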;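 note: temperature-sensitive mutant grown at 25 °C; plate controls were DMSO-treated mutant yeast for no effect and medium wells lacking yeast for full effect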
ATG4B inhibitor: ATG4B (human) cysteine protease inhibition. Q9Y4P1. inhibition, % at 8.33 µM. AID 504462. 340,000 compounds, 0.51% hits. ATG4B cleavage of LC3-PLA2, NBD-HPC fluorescence, 1 h; in the data active = inhibition above about 40%
Target sequence (Q9Y4P1 whole entry, looked up): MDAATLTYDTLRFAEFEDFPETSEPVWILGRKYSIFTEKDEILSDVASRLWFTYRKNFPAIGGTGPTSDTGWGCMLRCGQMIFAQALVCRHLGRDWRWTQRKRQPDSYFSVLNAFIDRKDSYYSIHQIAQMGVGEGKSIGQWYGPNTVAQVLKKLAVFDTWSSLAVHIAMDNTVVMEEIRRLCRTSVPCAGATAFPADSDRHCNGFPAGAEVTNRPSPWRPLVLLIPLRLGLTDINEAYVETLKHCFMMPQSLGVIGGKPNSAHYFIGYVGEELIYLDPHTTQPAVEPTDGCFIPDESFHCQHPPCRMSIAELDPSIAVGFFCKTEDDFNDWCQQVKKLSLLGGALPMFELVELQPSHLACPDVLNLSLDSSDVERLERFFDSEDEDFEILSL
PfHsp90 set2: reduces growth (ATP signal) of yeast expressing P. falciparum Hsp90. S. cerevisiae expressing PfHsp90, BacTiter-Glo ATP, 48 h; yeast lacking PDR1 and PDR3 efflux regulators. inhibition, % at 9.4 µM. 310,000 compounds, 0.32% hits;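 active = every replicate shows inhibition above about 80%, whatever the replicate mean, limit read from the data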;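 note: 0% = DMSO neutral controls and 100% = 20 µM radicicol positive controls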
tim23-1 confirm: tim23-1 yeast growth inhibition, confirmed | shares compounds with tim23-1 inh | S. cerevisiae tim23-1 growth, BacTiter-Glo luminescence, 24 h | inhibition, % at 20 µM | 4,400 compounds, 83% hits | AID 463218;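 active = inhibition above about 39% in either of two replicate wells at 20 µM, limit read from the data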;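 note: temperature-sensitive tim23-1 mutant grown at 25 °C; 0% = DMSO wells with yeast and 100% = medium wells without yeast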
* marks the source's active call; other numbers are inactive results; . = not tested or not shown.

SMILES | SKKanGAS inh | tim10-1 inh | TIM10 inh | tim23-1 inh | ATG4B inhibitor | PfHsp90 set2 | tim23-1 confirm
CCC(C)Sc1cccc(-c2nc3ccc(Cl)cn3c2NCc2ccccc2)c1 (stereo unspecified) | 37 | 22 | 9 | 20 | 19 | 3 | .
Cc1ccccc1NC(=O)CC1SC(=Nc2ccc(O)cc2)NC1=O (stereo unspecified) | -4 | -7 | -6 | -1 | 6 | -13 | .
N#Cc1c(NC(=S)NC(=O)c2ccccc2)sc2c1CCC2 | 11 | 0 | 6 | 9 | 8 | 4 | .
CCN(Cc1ccccc1)S(=O)(=O)c1ccc(F)cc1 | 4 | -25 | 0 | 6 | 5 | -6 | .
Cc1nn(-c2cccc(Cl)c2)c2c1C(c1ccncc1)C(C#N)=C(N)O2 (stereo unspecified) | 13 | 36 | 28 | 15 | 2 | . | .
Cc1nc2ccccc2c(=O)n1/N=C/c1ccc(O)c(O)c1O | 5 | -9 | 13 | 3 | -3 | -6 | .
CCCc1nn(-c2ccccc2)c2c1C(c1cccs1)C(C#N)=C(N)O2 (stereo unspecified) | -3 | 36 | 29 | 51* | -8 | 15 | 44*
Cc1ccc(C(=O)CNc2ccccc2C)cc1 | -3 | 9 | 9 | 16 | 14 | -7 | .
O=C(Cc1ccc(Cl)cc1)NN1C(=O)c2ccccc2C1=O | -5 | 8 | 2 | 8 | 2 | -1 | .
CC1=CC(C)(C)N(C(=O)c2ccc(F)cc2)c2cc3c(cc21)OCO3 | -4 | 35 | 39 | 54* | -6 | -1 | 44*
Cc1ccc(C2=Nc3ccccc3N(C(=O)c3ccccc3)C(C)C2)cc1 (stereo unspecified) | -19 | 39 | 33 | 52* | -7 | 24 | 41*
CC12CC3(C)CC(C)(C1)CC(C(=O)NC1=NCCS1)(C2)C3 | 84* | 40 | 33 | 52* | 5 | 9 | 40*
CC1CCC(NC(=O)c2cc(C3CC3)nn2-c2ccccc2)CC1 (stereo unspecified) | . | 38 | 14 | 50* | 6 | 11 | 46*
Cc1nc2ccccc2nc1Nc1cccc(Cl)c1 | -2 | 39 | 26 | 61* | -10 | -59 | 41*
N#CCCCSc1nnc(CSc2nc3ccccc3s2)n1-c1ccccc1 | 5 | 29 | 20 | 17 | -4 | 3 | .
Cc1cc(NC(=O)COC(=O)CNS(=O)(=O)c2ccc(C)c(C)c2)no1 | -1 | 3 | -2 | 8 | 2 | 23 | .
CCCSC1=C(C#N)C(c2ccccc2C)CC(=O)N1 (stereo unspecified) | -1 | 27 | 17 | 51* | -7 | . | 44*
Nc1ccc(-c2ncc(-c3ccccc3)o2)cc1 | -6 | 25 | 15 | 51* | 0 | 6 | 39
CCCNC(=O)c1n[nH]c2c1CC(C(C)(C)CC)CC2 (stereo unspecified) | . | 37 | 24 | 57* | 0 | 7 | 58*
Nc1ccc(C#Cc2ccc3c(=O)c4ccccc4oc3c2)cc1 | 13 | 21 | 9 | 10 | 5 | 11 | .
CC1(C)Cc2ccccc2-c2nc(NCCO)n(-c3ccccc3)c(=O)c21 | 0 | 17 | 13 | 23 | -7 | 5 | .
CC(C)CN1Cc2ccccc2Oc2cc(Br)ccc2S1(=O)=O | . | 18 | -3 | 51* | -3 | -11 | 24
Cc1ccccc1[C@@]1(C)ON(c2ccccc2C(F)(F)F)C1=O | . | 9 | 33 | 56* | 7 | 1 | 46*
O=C(N/N=C\c1ccc(-c2ccccc2[N+](=O)[O-])o1)C1COc2ccccc2O1 (stereo unspecified) | 1 | 37 | 26 | 76* | -15 | 4 | 53*
O=C(OCCN=C1NS(=O)(=O)c2ccccc21)c1ccco1 | -4 | 0 | 10 | -6 | 2 | -13 | .
SMILES | SKKanGAS inh | tim10-1 inh | TIM10 inh | tim23-1 inh | ATG4B inhibitor | PfHsp90 set2 | tim23-1 confirm
CNC(=O)c1c(O)c2cccc3c2n(c1=O)CC3 | 4 | -4 | 37 | 37 | -1 | -1 | .
CC(NC(=O)c1ccco1)C(c1cccs1)N1CCN(c2ccccc2)CC1 (stereo unspecified) | 0 | 15 | 7 | 24 | 2 | -81 | .
CC(=O)N1CCN(c2ccccc2NC(=O)c2cc3ccccc3o2)CC1 | 7 | 10 | -11 | 24 | -8 | 3 | .
COc1ccc(CNC(=O)CC2C(=O)NCCN2CC(C)(C)C)c(OC)c1 (stereo unspecified) | 4 | 19 | 1 | 9 | 12 | 2 | .
CCCNC(=O)Nc1nnc(C2CC2)s1 | 0 | 2 | 5 | 2 | -3 | -24 | .
Cc1ccccc1C(=O)OC1OC(=O)C(Cl)=C1Nc1ccc(C(=O)O)cc1 (stereo unspecified) | 11 | 3 | -1 | 10 | -4 | 18 | .
CCOc1ccc(NC(=S)N2CCC(c3ccc(C)cc3)C2)cc1 (stereo unspecified) | 8 | 31 | 34 | 64* | -7 | 20 | 41*
Cn1c(=O)c(/C=C/c2ccccc2)nc2ccccc21 | -3 | 11 | -2 | -1 | -5 | -3 | .
COc1ccc(N2CCN(C(=S)NC(=O)c3cccs3)CC2)c([N+](=O)[O-])c1 | 52* | 35 | 19 | 53* | -3 | -44 | 46*
C/C(=N/NS(=O)(=O)c1ccc(C)cc1C)c1c[nH]c2ccccc12 | 11 | 25 | 17 | 26 | -12 | 11 | .
COC(=O)c1cc2ccccc2c(-c2c(O)ccc3ccccc23)c1O | -5 | -4 | 34 | 69* | 2 | -59 | -30
Cc1cc2cc(CNC(=O)c3ccc(C)c([N+](=O)[O-])c3)ccc2[nH]1 | 4 | 38 | 8 | 62* | 3 | 162* | 56*
O=C(NCCCc1ccccc1)c1ccc(Br)o1 | 1 | 19 | 9 | 26 | 1 | -12 | .
O=C(NCC1CC1)c1ccc2c(c1)S(=O)(=O)c1cc(Cl)ccc1C2=O | . | -25 | -17 | -10 | 8 | -22 | .
Oc1c(Cl)cc(CN2CCOCC2)c2cccnc12 | . | 26 | 15 | 51* | -5 | . | 39
Cn1cc(C(=O)c2ccc(Cl)cc2)cc1-c1nc2ccccc2n1C | 6 | 23 | 3 | 64* | -1 | . | 48*
CN(C)/C=C1/C=C(c2ccccc2)OC1=O | -2 | 1 | 33 | 56* | 12 | -21 | 41*
COc1cc(/C=C/C(=O)OCC(=O)NCc2ccccc2OC)ccc1O | -5 | -10 | -10 | 89* | -1 | 3 | 17
O=C(Nc1ccc2c(c1)OCCO2)c1cccc(Br)c1 | -2 | -2 | 31 | 56* | -3 | 14 | 58*
N/C(=N\OC(=O)Cc1ccccc1)c1ccc(Br)cc1 | -1 | 37 | 25 | 21 | -5 | -40 | .
CCOc1ccc2c3c(c(=O)oc2c1OCC)CCCC3 | -5 | 39 | 20 | 52* | 20 | . | 39*
O=C(NNC(=O)c1ccccc1O)c1ccc(S(=O)(=O)Nc2ccccc2F)cc1 | 8 | 9 | 4 | -10 | 7 | . | .
